# Experimental data taken from ChEMBL document CHEMBL1201862, “PubChem BioAssay data set” (2004).
# The campaign covered roughly 42,000 sequences. About 3,100 (7.4%) were called active. No stated cut-off is given here; in the data, active = GI50 up to about 1.1 µM and inactive = higher. These entries were drawn from the full list. Entries with a potency or affinity are not part of this list.
# Test system: Hs-578T
row,Substance,GI50 [µM]
1,"CISPLATIN, CHEMBL11359",4.98
2,"[Bis(aminomethyl)tetramethylenesilane]tetrachloropaltinum(IV), CHEMBL2146189",21.2
3,"[Bis(aminomethyl)dimethylsilane]tetrachloroplatinum(IV), CHEMBL2146190",> 100
4,"[Bis(aminomethyl)pentamethylenesilane]dichloropaltinum(II), CHEMBL2146202",1.18
5,"[Bis(aminomethyl)tetramethylenesilane]dichloropaltinum(II), CHEMBL2146205",32.4
6,"[Bis(aminomethyl)pentamethylenesilane]tetrachloropaltinum(IV), CHEMBL2146204",28.8
